Screen size: about 87,000 compounds; about 540 (0.62%) were called active. How the calls were made is not given here. The list comes from a sample in which actives are over-represented; it also holds similar structures and randomly drawn compounds. A call without a number means that no potency is given here. Potency and affinity values are given separately.

Outcome data for 118 compounds are collected here from PubChem BioAssay AID618 (Sanford-Burnham Center for Chemical Genomics, 2007).

The nature of this test: MT1-MMP gene expression reporter suppression – cell-based, luciferase reporter, luminescence (AID 618).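 Further: actives suppress MT1-MMP promoter-driven transcription so potencies describe inhibitors.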 The following applies: MT1-MMP promoter luciferase reporter cells. (A reporter such as luciferase makes a cellular process visible.)
Take `Cc1ccc(-n2ncc3c(=O)[nH]c(SCC(=O)N4CCC(C)CC4)nc32)cc1C`: the compound was called inactive.

For the compound `Cn1c(C(=O)NCCN2CCCCCC2)cc2c(=O)n(C)c3ccccc3c21`, the compound was called inactive.

For `Cc1ccc(C)c(C(=O)CSc2nnnn2C(C)C)c1`, the compound was called inactive.

With `O=C(Nc1ccccc1C(=O)NCCCn1ccnc1)c1ccccc1`, the compound was called inactive.

On to `CCCC(=O)Nc1nnc(-c2cccc(OCC)c2)s1`, for which the result was inactive.

For `Cc1ccc(C2C(C#N)=C(N)Oc3n[nH]c(C)c32)cc1` (stereo not drawn), the call was inactive.

Turning to `FC(F)(F)c1cc(-c2ccco2)nc(-n2cnc3ccccc32)n1`, the compound was called inactive.

Consider `CCCCOc1ccc(Br)cc1/C(C)=N/NC1=NCCN1`, for which the compound was classed as inactive.

For `Cc1ccc(C(=O)Nc2ccccc2OC(F)F)cc1`, the result was inactive.

For the compound `CCOc1ccccc1NC(=O)C1C2C=CC(C2)C1C(=O)O` (stereo not drawn), the result was inactive.

`O=C(c1cc(-c2ccc(Cl)cc2Cl)on1)N1CCOCC1`: the result was active.

As for `O=S(=O)(c1cccc(-c2nc3n(n2)Cc2ccccc2-3)c1)N1CCCC1`, the result was inactive.

Regarding `CN(C)c1ccc(/C=c2\sc3n(c2=O)CCCN=3)cc1`, the outcome was active.

For the compound `CCOc1cccc(NC(=O)C2CC(=O)N(C)C2)c1` (stereo not drawn), the compound was classed as inactive.

For the compound `O=Cc1ccccc1OCCOc1ccccc1C=O`, the outcome was inactive.

For the compound `CC(=Nc1ccccc1)C1=C(O)CSC1=O`, the compound was called inactive.

Take `CCC(=O)Nc1ccc2c(c1)C(=O)N(C1CCCCC1)C2=O`: the result was inactive.

With `Clc1ccc(OCc2nc(-c3ccccn3)no2)c(Br)c1`, the compound was classed as inactive.

On to `CN(C)c1ccc(N/C=C/C(=O)C(C)(C)C)cc1`, for which the compound was classed as inactive.

For `c1ccc(CN2CCN(c3nc4ccccc4c4ccccc34)CC2)cc1`, the call was inactive.

Regarding `Cc1ccc(-c2nnc(-c3ccccc3)o2)cc1`, the compound was classed as inactive.

Regarding `CC1CCN(C(=O)COc2ccccc2F)CC1`, the call was inactive.

With `Nc1ccnc(C(F)(F)F)c1C(=O)c1ccccc1`, the call was inactive.

With `COc1ccc(N=C2NN=C(c3ccc4c(c3)OCCO4)CS2)cc1`, the compound was classed as inactive.

Consider `COc1ccc(Cl)cc1NS(=O)(=O)c1ccc(OC)c(OC)c1`, for which the call was inactive.

Take `CCCCOc1cccc(C(=O)O)c1`: the compound was called inactive.

With `CCCCCCSC1=C(C#N)C(c2ccc(C)o2)CC(=O)N1` (stereo not drawn), the outcome was inactive.

Consider `CCc1ccc2oc(-c3cc(N)cc(C)c3O)nc2c1`, for which the call was inactive.

Take `CCCc1cc2c(n1CCc1ccc(Cl)cc1)C(C)C1CN(C(=O)c3ccccc3)C(C)(C(=O)OC)C21` (stereo not drawn): the outcome was inactive.

As to `COc1ccc(-c2cc3nc(C)c(CCC(=O)NC(C)CCc4ccco4)c(C)n3n2)c(OC)c1` (stereo not drawn), the compound was called inactive.

For the compound `Cc1ccc(C(=O)N2c3ccccc3N(Cc3ccccc3)C(=O)C2(C)C)cc1`, the compound was called inactive.

Consider `O=c1/c(=C\c2ccc3c(c2)OCO3)sc2n1CCCN=2`, for which the compound was called inactive.

Take `COc1ccc(NS(=O)(=O)c2cc(OC)ccc2NC(=O)c2cc(C)oc2C)cc1`: the outcome was active.

As to `Cc1nnc(C)n1/N=C/c1ccc2c(c1)OCCO2`, the outcome was inactive.

Turning to `CCCN(CCC)S(=O)(=O)c1cccc(C(=O)Nc2ccc3c(c2)OCO3)c1`, the compound was called inactive.

Consider `CCN(CC)S(=O)(=O)c1ccc(C2CNC(=O)C2)cc1` (stereo not drawn), for which the result was inactive.

With `CC(Cc1ccccc1)NC(=O)C1CCCNC1=O` (stereo not drawn), the compound was called inactive.

Consider `CC(CN1CCOCC1)OC(=O)c1ccccc1Br` (stereo not drawn), for which the compound was classed as inactive.

On to `COc1ccc2nc(-c3cccc(N)c3)[nH]c2c1`, for which the compound was called inactive.

In the case of `O=C(Nc1nc2ccccc2[nH]1)c1ccccc1F`, the call was active.

`COc1ccc(-c2cc(=O)c3ccccc3s2)cc1`: the call was inactive.

In the case of `COC(=O)c1sc(S(=O)(=O)N2CCCCC2)c(C(=O)OC)c1C`, the outcome was inactive.

On to `COc1cc(NC(=O)CSc2ncnc3c2cnn3Cc2ccccc2)cc(OC)c1`, for which the compound was called inactive.

Consider `CCOc1nc(C)ccc1-c1noc(-c2ccco2)n1`, for which the result was inactive.

On to `O=C(O)c1cccc(-c2nnn(Cc3ccccc3Cl)n2)c1`, for which the call was inactive.

Turning to `CCOC(=O)c1oc2ccccc2c1CSc1nnnn1-c1ccc(C)cc1`, the outcome was inactive.

Turning to `CCOC(=O)c1cccc(NC(=O)c2cccnc2)c1`, the result was inactive.

Turning to `CC(=O)Nc1ccc(OCC(=O)c2ccc(C)cc2C)cc1`, the compound was called inactive.

For `COc1ccc(C2C(=O)c3ccccc3C2=O)c(OC)c1`, the result was inactive.

On to `O=C(O)c1ccc(COc2cccc(CO)c2)cc1`, for which the outcome was inactive.

Take `COCCNC(=O)CN1c2ccccc2CC1C` (stereo not drawn): the outcome was inactive.

As for `Cc1nnc2sc(-c3ccc(NC(=O)c4cccnc4)cc3)nn12`, the call was inactive.

For `CC(C)Oc1ccc(C2c3c(oc4ccccc4c3=O)C(=O)N2CCCN2CCOCC2)cc1` (stereo not drawn), the result was inactive.

Regarding `O=C1CSC(=NC2CCCCC2)N1`, the compound was classed as inactive.

Turning to `O=C(CSc1nnc(COc2ccc(Cl)cc2)o1)N1CCN(c2ccccc2)CC1`, the result was inactive.

In the case of `Cc1ccc(S(=O)(=O)N2C(=S)SCC2(C)C)cc1`, the result was inactive.

Turning to `CCOc1nc(NCCc2ccc(OC)c(OC)c2)nc(N2CCN(c3ccc(OC)cc3)CC2)n1`, the compound was classed as inactive.

`O=C(OCn1ncc(Br)c(Br)c1=O)c1ccccc1Cl`: the call was inactive.

In the case of `Cc1ccc(Cc2nc(-c3ccccn3)no2)cc1`, the compound was called inactive.

Take `CC(Oc1ccc(C(=O)NCCc2ccccc2)cc1)C(=O)O` (stereo not drawn): the compound was called inactive.

Take `O=C(Nc1ccc(-c2nc3ccccc3[nH]2)cc1)C1CCCO1` (stereo not drawn): the compound was called active.

For `O=C(NCc1ccccc1)c1ccc(Oc2ccc(C(=O)NCc3ccccc3)cc2)cc1`, the compound was called inactive.

With `COc1ccc(OCc2cccc(C(=O)Nc3cc(C)on3)c2)cc1`, the call was inactive.

As for `COC(=O)CCn1nnc(-c2cccs2)n1`, the compound was called inactive.

For `c1ccc(-c2ccc(-c3nc(-c4cccnc4)no3)cc2)cc1`, the outcome was inactive.

As to `O=C(CNC(=O)c1ccco1)NCC(=O)OC(C(=O)c1ccccc1)c1ccc(Cl)cc1` (stereo not drawn), the result was inactive.

Turning to `CS(=O)(=O)c1ccc2nc(NC(=O)c3ccco3)sc2c1`, the result was inactive.

`COc1ccc(-c2nc3ccccc3c(=O)n2CCN2CCOCC2)cc1`: the call was inactive.

Turning to `O=C(O)C1C2C=CC(C2)C1C(=O)N1CCc2ccccc21` (stereo not drawn), the outcome was inactive.

As for `COc1ccccc1C1/C(=C(/O)c2ccc(Cl)cc2)C(=O)C(=O)N1CCN1CCOCC1` (stereo not drawn), the compound was classed as inactive.

On to `O=C(NCCCn1ccnc1)c1noc2c1CCc1ccccc1-2`, for which the call was inactive.

On to `O=C(CSCc1c(Cl)cccc1Cl)Nc1nccs1`, for which the compound was called inactive.

Take `CCn1c(SCC(=O)NCC(=O)Nc2ccc(F)cc2)nnc1-c1cccs1`: the call was inactive.

Take `O=C(CCCOc1ccccc1)N1CCN(c2ccccc2)CC1`: the compound was classed as inactive.

`O=C1C2CC=C(Cl)CC2C(=O)N1CCc1ccccc1` (stereo not drawn): the result was inactive.

Consider `COC(=O)C(C(=O)Nc1ncccn1)C1CCCCCC1` (stereo not drawn), for which the outcome was inactive.

For `COc1ccc(C(=O)NC(=O)Nc2cc(C)ccn2)cc1`, the compound was classed as active.

In the case of `COc1cccc(NC(=O)C(=O)N2CCOCC2)c1`, the call was inactive.

`OC(COc1ccccc1)CSc1ncn[nH]1` (stereo not drawn): the result was inactive.

Consider `O=C(NCCCCCNC(=O)c1ccco1)c1ccco1`, for which the call was inactive.

For `O=C(COc1ccc2ccccc2c1)NC1CC1`, the call was inactive.

With `CCOC(=O)N1CCC(N2C(=O)c3ccc(C(=O)O)cc3C2=O)CC1`, the compound was called inactive.

For `CO/N=C/C(=N\Nc1ccc(C)cc1)C(=O)c1ccc(OC)cc1`, the result was inactive.

Regarding `CCN(CC)S(=O)(=O)c1ccc(NC(=O)CN(c2ccc(OC)cc2OC)S(C)(=O)=O)cc1`, the outcome was inactive.

Turning to `Oc1ccccc1-c1cc(-c2cccc(F)c2)n[nH]1`, the compound was classed as inactive.

As for `CCOc1ccc(-c2cc(CCCC(=O)NCCc3ccccc3)no2)cc1`, the call was inactive.

Turning to `COc1ccccc1C(=O)Nc1nc(-c2cccs2)c(NC(C)=O)s1`, the compound was called inactive.

For `CCOC(=O)N1CCN(c2nc(-c3ccc(OC)cc3)no2)CC1`, the compound was called inactive.

Turning to `CCCC1(C(=O)OC)NC(c2cc(OC)c(OC)c(OC)c2)C2C(=O)N(CC)C(=O)C21` (stereo not drawn), the result was inactive.

Turning to `CCOC(=O)c1nn(-c2ccc3c(c2)CCN3C(C)=O)cc1O`, the compound was called active.

Regarding `CCOC(=O)/C(=C/Nc1ccccc1)[N+](=O)[O-]`, the outcome was inactive.

As for `Clc1cc(NCc2cccs2)ccc1N1CCOCC1`, the outcome was inactive.

Take `O=C(Nc1ccc(NC(=O)C2CCCCC2)nc1)c1ccco1`: the result was inactive.

As to `Cc1ccc(C(=O)N2CCN(c3cccc(Cl)c3)CC2)cc1C`, the outcome was inactive.

Regarding `CCOc1ccc(S(=O)(=O)NCCC2=CCCCC2)c2ccccc12`, the compound was called inactive.

With `Cn1c(=O)c2c(nc(CN3CCN(c4ccccc4)CC3)n2CCCc2ccccc2)n(C)c1=O`, the call was inactive.

Regarding `Cc1cccc(NC(=O)COC(=O)CNC(=O)C2CCCCC2)c1`, the outcome was inactive.

With `Cc1nc2nc(-c3ccccc3)cn2nc1C`, the compound was classed as inactive.

With `CCOC(=O)CN(C(=O)Cn1nnc2ccccc21)C(C(=O)NCCOC)c1ccccc1C` (stereo not drawn), the call was inactive.

On to `O=C(NC1CCCCC1)N(CCN1CCOCC1)Cc1cc2cc3c(cc2[nH]c1=O)OCCO3`, for which the outcome was inactive.

Take `CCCCCCn1c(N2CCN(c3ccccc3)CC2)nc2c1c(=O)n(C)c(=O)n2C`: the outcome was inactive.

`CCOC(=O)c1c(N)sc(C(=O)Nc2ccc3c(c2)OCO3)c1C`: the compound was called active.

`O=C1CC(C(=O)Nc2cccc3ccccc23)C2(CCCC2)O1` (stereo not drawn): the compound was classed as inactive.

With `Cc1c(NC(=O)c2cc(C(C)C)on2)c(=O)n(-c2ccccc2)n1C`, the outcome was inactive.

Regarding `CCCCN(CCCNC(=O)C1CCN(S(=O)(=O)N2CCOCC2)CC1)Cc1ccccc1`, the compound was classed as inactive.

As for `COc1ccc(OCCSc2ncn[nH]2)cc1`, the compound was called inactive.

Take `c1cnc(N2CC[N+]3(CCCC3)CC2)nc1`: the call was inactive.

On to `CN1CCc2c(sc3c2c(=O)n(-c2ccccc2)c2nnc(SCc4ccc(Cl)cc4)n32)C1`, for which the call was inactive.

In the case of `Cc1cc(C(C)(C)C)oc1C(=O)Nc1ccc(CC(=O)O)cc1`, the compound was called inactive.

`Cc1c(C(=O)N2CC(C)OC(C)C2)sc2nc(-c3ccccc3)cn12` (stereo not drawn): the call was inactive.

Take `COC(=O)c1ccc(S(=O)(=O)c2ccccc2)c(N)c1`: the compound was called inactive.

Consider `CC(CC(=O)O)CC(=O)Nc1ccccc1C(=O)O` (stereo not drawn), for which the outcome was inactive.

Turning to `COc1ccc(OC)c(C2c3c(oc4ccccc4c3=O)C(=O)N2CCCN(C)C)c1` (stereo not drawn), the call was inactive.

Consider `Cc1cc(Oc2ccc(C(C)(C)C)cc2)nc(N2CCOCC2)n1`, for which the call was inactive.

With `CCn1cnc2c1c(=O)n(Cc1csc(-c3ccccc3)n1)c(=O)n2Cc1ccccc1`, the compound was called inactive.

On to `CCCc1nc(SCc2ccccn2)c2c(=O)n(C)c(=O)n(C)c2n1`, for which the compound was called inactive.

Turning to `O=C(Nc1nc2ccccc2[nH]1)C1CCCO1` (stereo not drawn), the call was inactive.

`COc1ccc2[nH]c3nc(SC(C)C)nnc3c2c1`: the outcome was active.
